Active and inactive are the calls of the source. Unless noted, how the calls were made is not given here.
Experiments:
[1] = HepG2 liver cancer cell viability effects, profiling panel, resazurin fluorescence, 24 h, PK04 Diversity Set (AID 1172); conditions: higher = more signal
[2] = basal S. cerevisiae growth modulation, no modifier, primary screen, OD600, strain BY4716, 24 h, basal condition (AID 1173); conditions: OD600, 24 h, higher = more signal, called active from +8 up or from −8 down
[3] = MM1S myeloma cell viability, profiling panel, resazurin fluorescence, basal, 24 h, PK04 Diversity Set (AID 1174); conditions: higher = more signal, called active from +8 up or from −8 down;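 further: MM1S multiple myeloma cell line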
[4] = biological target: Dihydroorotate dehydrogenase (quinone), mitochondrial (Plasmodium falciparum (isolate 3D7)) (UniProt Q08210); assay: PfDHODH enzyme inhibitors, primary screen, biochemical, C-terminal His tag, absorbance 600 nm (AID 1175); conditions: DCIP absorbance 600 nm, higher = more signal, called active from +8 up or from −8 down;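 further: recombinant parasite enzyme with a five histidine tag at its C terminus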
Chain of Dihydroorotate dehydrogenase (quinone), mitochondrial (Plasmodium falciparum (isolate 3D7)) (Q08210 whole entry, looked up): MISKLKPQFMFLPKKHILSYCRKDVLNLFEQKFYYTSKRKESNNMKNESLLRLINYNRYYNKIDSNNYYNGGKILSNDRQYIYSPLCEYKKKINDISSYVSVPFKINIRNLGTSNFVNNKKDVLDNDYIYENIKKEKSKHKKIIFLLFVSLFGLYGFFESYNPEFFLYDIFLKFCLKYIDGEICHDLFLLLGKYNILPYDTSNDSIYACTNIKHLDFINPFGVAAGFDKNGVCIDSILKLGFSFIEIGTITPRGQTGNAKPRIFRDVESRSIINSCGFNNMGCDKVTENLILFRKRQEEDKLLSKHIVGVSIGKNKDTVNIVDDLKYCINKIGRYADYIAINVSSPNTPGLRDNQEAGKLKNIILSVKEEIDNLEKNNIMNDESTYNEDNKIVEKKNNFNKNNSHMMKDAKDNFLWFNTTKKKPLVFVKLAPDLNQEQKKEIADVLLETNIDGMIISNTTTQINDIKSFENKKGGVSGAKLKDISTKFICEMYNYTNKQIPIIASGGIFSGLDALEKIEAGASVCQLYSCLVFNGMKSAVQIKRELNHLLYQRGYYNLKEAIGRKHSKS

[5] = P. aeruginosa biofilm formation inhibitors, primary screen, strain PAO1, LB-PBS medium, absorbance 600 nm (AID 1176); conditions: P. aeruginosa PAO1 growth/biofilm, A600, 12 h; higher = more signal
[6] = S. cerevisiae RM11-1a growth modifiers, primary screen, strain RM11-1a, OD600, basal, 24 h (AID 1177); conditions: OD600, 24 h, higher = more signal, called active from +8 up or from −8 down;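 further: cultures grown under basal conditions with no added stressor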
[7] = E. coli acrAB mutant growth effects, primary screen, E. coli filamentation inducers, strain DRC39, OD650, 24 h (AID 1178); conditions: higher = more signal, called active from +8 up or from −8 down;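 further: growth measured as culture turbidity by optical density at 650 nm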
[8] = E. coli acrAB mutant growth effects, primary screen, E. coli filamentation inducers, strain DRC39, OD650, 48 h (AID 1179);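 further: screen aims at cell division blockers that make cells filament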; conditions: E. coli DRC39 delta-acrAB growth, higher = more signal, called active from +8 up or from −8 down
[9] = RPMI8226 myeloma cell viability, profiling panel, resazurin fluorescence, basal, 24 h, PK04 Diversity Set (AID 1180); conditions: higher = more signal;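 further: RPMI8826 multiple myeloma cell line at 5000 cells per well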
[10] = biological target: E3 ubiquitin-protein ligase XIAP (Homo sapiens) (UniProt P98170); assay: XIAP binders, primary screen, biophysical, small-molecule microarray, fluorescence 635 nm (AID 1181); conditions: small-molecule microarray binding, higher = more signal;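 further: score merges 667 nm emission and signal to noise over triplicate slides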
Chain of E3 ubiquitin-protein ligase XIAP (Homo sapiens) (P98170 whole entry, looked up): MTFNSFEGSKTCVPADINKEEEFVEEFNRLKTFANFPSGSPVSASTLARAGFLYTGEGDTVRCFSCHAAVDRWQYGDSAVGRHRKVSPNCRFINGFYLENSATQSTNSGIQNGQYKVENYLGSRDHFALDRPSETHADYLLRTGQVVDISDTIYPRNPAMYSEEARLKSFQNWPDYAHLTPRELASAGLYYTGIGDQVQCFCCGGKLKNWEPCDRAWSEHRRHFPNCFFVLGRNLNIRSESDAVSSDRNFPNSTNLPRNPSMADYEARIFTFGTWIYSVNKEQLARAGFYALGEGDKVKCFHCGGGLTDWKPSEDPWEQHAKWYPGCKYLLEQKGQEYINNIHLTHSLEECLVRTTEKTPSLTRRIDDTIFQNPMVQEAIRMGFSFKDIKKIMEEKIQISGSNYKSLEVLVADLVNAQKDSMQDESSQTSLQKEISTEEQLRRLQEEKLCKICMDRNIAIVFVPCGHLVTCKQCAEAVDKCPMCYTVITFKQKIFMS

[11] = system: XIP peptide (Xip251-270) binding; assay: small-molecule binders of XIP peptide, primary screen, biochemical, small-molecule microarray, fluorescence 635/667 nm, 0.1 µg/mL protein (AID 1182); conditions: fluorescent protein binding, 635 nm, higher = more signal, called active from +8 up or from −8 down
XIP peptide (Xip251-270) = assay: small-molecule binders of XIP peptide, primary screen, biochemical, small-molecule microarray, fluorescence 635/667 nm, 0.5 µg/mL protein (AID 1183); conditions: small-molecule microarray binding, fluorescence 635 nm; higher = more signal
[12] = Plasmodium falciparum growth inhibition, primary screen, strain 3D7, DAPI fluorescence, 100 nL (AID 1184);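 further: parasites grown inside human red blood cells in medium with human serum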; conditions: P. falciparum 3D7 growth, 3 d, higher = more signal
[13] = biological target: Homeobox protein Hox-A13 (Mus musculus) (UniProt Q62424); assay: inhibitors of HoxA13-DNA binding, primary screen, biochemical, fluorescence polarization, labeled oligonucleotide (AID 1185); conditions: 15 min, higher = more signal, called active from +8 up or from −8 down
Chain of Homeobox protein Hox-A13 (Mus musculus) (Q62424 whole entry, looked up): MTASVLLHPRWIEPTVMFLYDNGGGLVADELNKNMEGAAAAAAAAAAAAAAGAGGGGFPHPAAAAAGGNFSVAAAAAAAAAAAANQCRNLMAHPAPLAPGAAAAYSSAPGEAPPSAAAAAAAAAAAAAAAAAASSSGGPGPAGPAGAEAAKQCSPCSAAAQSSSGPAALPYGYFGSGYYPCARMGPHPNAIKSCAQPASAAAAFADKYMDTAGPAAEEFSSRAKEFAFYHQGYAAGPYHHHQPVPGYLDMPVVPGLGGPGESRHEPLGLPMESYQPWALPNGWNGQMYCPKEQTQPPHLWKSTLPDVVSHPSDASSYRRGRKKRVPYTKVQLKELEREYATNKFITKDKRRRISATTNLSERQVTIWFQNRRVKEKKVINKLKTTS

[14] = inhibitors of hydroxyurea-induced Chk1 phosphorylation, primary screen, imaging, HeLa, phospho-Chk1 antibody, percent positive cells (AID 1186); conditions: hydroxyurea-induced phospho-Chk1 immunofluorescence imaging, higher = more signal
[15] = inhibitors of hydroxyurea-induced Chk1 phosphorylation, primary screen, imaging, HeLa, phospho-Chk1 nuclear intensity (AID 1187); conditions: hydroxyurea-induced phospho-Chk1 immunofluorescence imaging, higher = more signal

Row | Structure (SMILES) | z-score [1] | z-score [2] | z-score [3] | composite z-score [4] | z-score [5] | z-score [6] | z-score [7] | z-score [8] | z-score [9] | composite z-score [10] | composite z-score [11] | composite z-score (XIP peptide (Xip251-270)) | z-score [12] | z-score [13] | z-score [14] | z-score [15]
1 | COc1c(C)cc(-c2cc3c(c(Cc4ccccc4)n2)[Si](C(C)C)(C(C)C)OC3)cc1C | -0.683 | 1.06 (inactive) | -0.533 (inactive) | -0.0592 (inactive) | 0.055 (inactive) | 0.576 (inactive) | -0.363 (inactive) | -0.779 (inactive) | -0.661 | -0.138 | -0.337 (inactive) | -0.0392 | -2.74 | 0.472 (inactive) | -0.142 (inactive) | 0.135 (inactive)
2 | O=C1O[C@@H](c2ccccc2)[C@@H](c2ccccc2)N2[C@@H](c3ccccc3OCCO)[C@]3(C(=O)Nc4ccccc43)[C@@H](C(=O)NC[C@H](O)c3ccccc3)[C@H]12 | -1.03 | 0.587 (inactive) | -6.16 (inactive) | 1.65 (inactive) | 2.05 (inactive) | 3.08 (inactive) | -0.0586 (inactive) | 0.495 (inactive) | -6.99 | 0.311 | 1.42 (inactive) | -0.303 | -0.692 | -5.34 (inactive) | -0.152 (inactive) | -0.169 (inactive)
3 | COc1ccc([Si](C)(C)[C@H]2[C@H](CCn3cc([C@H](O)c4ccccc4)nn3)O[C@@]3(C(=O)N(Cc4cccc(N5C(=O)c6cccc7cccc5c67)c4)c4ccccc43)[C@@H]2C)cc1 | -0.717 | 0.807 (inactive) | -1.98 (inactive) | 0.0064 (inactive) | 1.42 (inactive) | 0.378 (inactive) | -0.0889 (inactive) | -0.216 (inactive) | -1.47 | -0.0516 | 0.75 (inactive) | 0.141 | -0.989 | -2.01 (inactive) | 0.169 (inactive) | -0.656 (inactive)
4 | CC(C)C(O)C1C=CC2C(=O)N(C)C(=O)C2N1Nc1ccccc1 (centres undefined) | -0.0778 | -0.411 (inactive) | -0.84 (inactive) | -0.482 (inactive) | 0.931 (inactive) | 0.0222 (inactive) | -0.219 (inactive) | -0.434 (inactive) | -1.29 | 0.0159 | 0.292 (inactive) | 0.655 | 0.771 | -1.81 (inactive) | 0.331 (inactive) | 0.193 (inactive)
5 | O=C1c2ccccc2[C@](Cc2ccccc2I)(C(=O)NCCN2CCOCC2)[C@H](c2ccc(CO)cc2)N1Cc1ccccc1 | -0.462 | -0.915 (inactive) | 0.068 (inactive) | 0.215 (inactive) | 0.186 (inactive) | 0.233 (inactive) | -0.256 (inactive) | -0.0438 (inactive) | -0.713 | 0.0904 | 0.198 (inactive) | 0.67 | -0.74 | -5.76 (inactive) | -0.0525 (inactive) | -0.321 (inactive)
6 | O=C1O[C@@H](c2ccccc2)[C@@H](c2ccccc2)N2[C@@H](c3ccccc3OCCO)[C@]3(C(=O)Nc4ccc(C#CCCO)cc43)[C@@H](C(=O)Nc3nc4ccccc4s3)[C@H]12 | -0.0116 | 0.282 (inactive) | -0.095 (inactive) | -0.176 (inactive) | 0.986 (inactive) | 2.39 (inactive) | -0.233 (inactive) | 0.695 (inactive) | -0.226 | -0.145 | 0.767 (inactive) | 0.698 | -2.14 | -2.2 (inactive) | -0.0607 (inactive) | 0.0274 (inactive)
7 | [N-]=[N+]=NCc1ccccc1C[C@@]1(C(=O)N2CCCCC2)N=C(c2ccc(OCCCO)cc2)O[C@@H]1c1ccccc1N=[N+]=[N-] | 0.226 | 0.146 (inactive) | -0.964 (inactive) | 0.42 (inactive) | 0.509 (inactive) | 1.41 (inactive) | 0.878 (inactive) | -0.0021 (inactive) | -0.892 | 0.0694 | 1.25 (inactive) | 0.386 | -2.24 | -1.84 (inactive) | -0.298 (inactive) | 0.246 (inactive)
8 | CCOC(=O)C1=CC[C@@H](c2ccccc2C(F)(F)F)N(S(=O)(=O)c2ccc(C)cc2)C1 | -0.217 | -3.44 (inactive) | -0.578 (inactive) | -2.99 (inactive) | -0.184 (inactive) | -1.07 (inactive) | -0.346 (inactive) | 0.984 (inactive) | -0.338 | -0.12 | 0.561 (inactive) | 0.667 | -0.386 | -2.64 (inactive) | -0.155 (inactive) | -0.341 (inactive)
9 | CCCC=C(CCC)[C@@H](NP(=O)(c1ccccc1)c1ccccc1)c1ccc(C(F)(F)F)cc1 | 1.02 | 0.534 (inactive) | 0.839 (inactive) | 0.0197 (inactive) | -0.511 (inactive) | -0.359 (inactive) | 0.3 (inactive) | -0.93 (inactive) | 0.495 | 0.328 | -0.185 (inactive) | 0.258 | -0.591 | -1.19 (inactive) | 0.272 (inactive) | -0.0984 (inactive)
